Measurements as given in PubChem BioAssay AID1851 (National Center for Advancing Translational Sciences (NCATS), 2009).
The campaign covered roughly 16,000 compounds. About 5,800 (36%) were called active. Not shown: some 23% with an inconclusive outcome. Calls come from the whole dose curve; as a rule, active = well fitted curve in the direction sought with a large enough effect; inconclusive = small, poorly fitted or top-dose-only effect, or effect the other way; inactive = no such curve, though single readings can be large or run the other way. The list shows a part of the results.

target: Cytochrome P450 2C19 (Homo sapiens) (UniProt P33261); assay: Cytochrome panel assay with activity outcomes; details: recombinant CYP, pro-luciferin dealkylation, luminescence, p450-cyp2c19; series mostly up to 57.1 µM; activity, negative = inhibition: at the top concentration
Sequence (P33261 whole entry, looked up): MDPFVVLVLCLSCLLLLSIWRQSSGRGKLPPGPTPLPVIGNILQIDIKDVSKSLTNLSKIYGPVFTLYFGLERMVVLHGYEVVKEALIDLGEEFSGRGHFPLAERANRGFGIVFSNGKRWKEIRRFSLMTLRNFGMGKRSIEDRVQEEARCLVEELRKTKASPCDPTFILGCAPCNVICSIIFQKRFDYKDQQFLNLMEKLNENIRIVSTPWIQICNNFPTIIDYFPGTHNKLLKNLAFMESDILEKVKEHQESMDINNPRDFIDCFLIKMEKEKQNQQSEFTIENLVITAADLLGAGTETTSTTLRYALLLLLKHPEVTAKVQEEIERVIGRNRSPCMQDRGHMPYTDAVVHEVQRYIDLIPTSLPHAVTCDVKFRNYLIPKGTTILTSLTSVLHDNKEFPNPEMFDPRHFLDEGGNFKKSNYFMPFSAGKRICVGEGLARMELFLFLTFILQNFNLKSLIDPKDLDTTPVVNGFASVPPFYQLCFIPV
% is set by controls: 0 for no effect and ±100 for the full control effect.

AC50, inactive:
C[C@@]12C(=O)OC(=O)[C@]1(C)[C@H]1CC[C@@H]2O1

AC50, active:
O=C(c1cnn(-c2ccccc2)c1)c1ccc2ccccc2c1O 5.62 µM
COc1cccc(-c2cc(C(=O)Nc3cccc(O)c3)no2)c1 3.16 µM
O=c1cc(-c2ccc(O)cc2)oc2cc(O)cc(O)c12 7.94 µM
COc1cccc(-c2cc(NCCc3c[nH]c4ccc(OC)cc34)ncn2)c1 0.501 µM
COC(=O)[C@@]1(Cc2ccccc2)[C@H]2c3cc(C(=O)N4CCCC4)n(Cc4nc5ccccc5[nH]4)c3C[C@H]2CN1C(=O)c1ccccc1 15.8 µM
NNC(=O)CCc1ccc2ccc3ccccc3c2c1 0.251 µM
CCCCCCCCC(=O)N/N=C/c1cccc(Br)c1 2 µM
O=C(c1cccc(F)c1)N1CCC2(CCCN(Cc3ccncc3)C2)CC1 10 µM
CN(C)c1ncc2ncc(=O)n(CCc3ccccc3)c2n1 2 µM
COc1cccc(-c2ccc3ncnc(NCc4cccs4)c3c2)c1 10 µM
O=C(N/N=C/c1ccc2cccc(OCc3ccccc3)c2n1)c1ccc(Br)cc1 3.55 µM
COC(=O)[C@@]1(Cc2ccccc2)[C@H]2c3cc(C(=O)N(C)C)n(Cc4ccsc4Br)c3C[C@H]2CN1C(=O)c1ccccc1 2 µM
CC(Sc1nc(NCc2ccccc2)nc(N(C)C)n1)C(=O)Nc1ccccc1 (stereo unspecified) 0.794 µM
CCCCCOC(=O)c1c(N)n(CCOC)c2nc3ccccc3nc12 14.1 µM
O=C(NC1CCCCC1)C(Cc1ccccc1)N1C(=O)C2C3CCC(C3)C2C1=O (stereo unspecified) 11.2 µM
Cc1ccc2nc(SCc3nnc(-c4ccccc4[N+](=O)[O-])o3)c(C#N)cc2c1 0.794 µM
COc1ccc(/C=N/NC(=O)CCCOc2ccc(Cl)cc2Cl)cc1[N+](=O)[O-] 1 µM
O=C(CCCN1C(=O)c2cccc3cccc(c23)C1=O)N1CCc2ccccc2C1 3.98 µM
CCn1c(COc2ccccc2)nnc1SCC(=O)Nc1cc(OC)ccc1OC 2.82 µM
N#Cc1cccc(-c2nccc(NCc3ccccc3)n2)c1 10 µM
Cc1ccc(S(=O)(=O)NCCSc2nnnn2C)cc1 5.01 µM

activity, negative = inhibition, inactive:
CC1(C)S[C@@H]2[C@H](NC(=O)[C@@H](NC(=O)N3CCNC3=O)c3ccccc3)C(=O)N2[C@H]1C(=O)O 6.12% [at 25.6 µM]
Cn1c(=O)c2[nH]c(CCS)nc2n(C)c1=O -13.4% [at 11.4 µM]
CC(C)(C(=O)c1cccnc1)c1cccnc1 -11.6% [at 25.6 µM]
CC(=O)N[C@H](Cc1ccc(O)cc1)C(=O)O -9.65% [at 11.4 µM]
CO[C@]1(NC(=O)C2SC(=C(C(N)=O)C(=O)O)S2)C(=O)N2C(C(=O)O)=C(CSc3nnnn3C)CS[C@H]21 (stereo partly specified) -28.9% [at 25.6 µM]
O=C(O)/C=C\C(=O)N1Cc2cc3ccccc3nc2C1 21.9% [at 11.4 µM]
C[C@@H]1CCC[C@H](C)N1NC(=O)c1ccc(Cl)c(S(N)(=O)=O)c1 5.63% [at 25.6 µM]
Cc1nc2cnc(N3CCN(C)CC3)nc2n(Cc2ccc(F)cc2)c1=O -36%
CCCNC(=O)NS(=O)(=O)c1ccc(Cl)cc1 -5.17% [at 25.6 µM]
COc1cc(C(=O)N2CCN(C(=O)c3ccccc3)CC2)cc(OC)c1OC -7.85%
N#CCCn1c(=O)cnc2cnc(Oc3ccccc3)nc21 -18.7%
CC(=O)N1CCC2(CC1)CCN(c1ccccn1)CC2 -15.1%
N#CC(C#N)=C(N)/C(C#N)=C/c1ccc(O)cc1 0.416%
CCNc1ncc2nc(-c3cccs3)c(=O)n(Cc3cccc(OC)c3)c2n1 -27.9%
COc1cccc(-c2nccc(NC3CCNCC3)n2)c1 -23%
CCOC(=O)c1ccc(Cl)c(NC(=O)c2ccc(-c3ccccc3)cc2)c1 -23.7%
CN1CCN(c2ncc3nc(-c4ccccc4)c(=O)n(CCc4ccccc4)c3n2)CC1 -31.9%
CC(=O)Nc1ccc(NC(=O)C2CCN(S(=O)(=O)c3cccc4nonc34)CC2)cc1 -27.7%
COc1ccc(Oc2ncc3nc(-c4ccc(F)cc4)c(=O)n(Cc4cccs4)c3n2)cc1 -32%
Cn1cccc1C(=O)N1CCC2(CCN(Cc3nccs3)CC2)CC1 -0.0178%
CC(C)=CCC/C(C)=C/CO/N=C1/C[C@@H](O)[C@@H](O)[C@@H]2[C@@H]3C(=O)N(Cc4ccc5c(c4)OCO5)C(=O)[C@H]3CC[C@H]12 -41.4% [at 11.4 µM]
COC(=O)CC1C(=O)NCCN1C(=O)Nc1ccc(Cl)cc1 (stereo unspecified) -28.1%
CC(C)(C)NC(=O)CSc1nnc(Cc2ccc3c(c2)OCO3)n1C1CCCCC1 -6.41%
Nc1ncnc2c1nc(-c1ccccc1)n2[C@H]1O[C@@H](CO)[C@@H](O)[C@H]1O -0.591% [at 11.4 µM]
